Here are results for 31 molecules from ChEMBL document CHEMBL1961873, “Compounds: GSK PKIS; Assays: Nanosyn kinase panel” (2012).

By inhibition is commonly meant the drop in the measured response relative to a control, in per cent.

Where “and” joins values, the source holds several entries; their conditions need not be identical. Equal values may be shown once.
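Further: reported figure is the mean inhibition of CAMK1D, from the GSK PKIS screening.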

This test deals with Calcium/calmodulin-dependent protein kinase type 1D (Homo sapiens) (UniProt Q8IU85). The settings on record: at 0.1 µM.
Chain of Calcium/calmodulin-dependent protein kinase type 1D (Homo sapiens) (Q8IU85 whole entry, looked up): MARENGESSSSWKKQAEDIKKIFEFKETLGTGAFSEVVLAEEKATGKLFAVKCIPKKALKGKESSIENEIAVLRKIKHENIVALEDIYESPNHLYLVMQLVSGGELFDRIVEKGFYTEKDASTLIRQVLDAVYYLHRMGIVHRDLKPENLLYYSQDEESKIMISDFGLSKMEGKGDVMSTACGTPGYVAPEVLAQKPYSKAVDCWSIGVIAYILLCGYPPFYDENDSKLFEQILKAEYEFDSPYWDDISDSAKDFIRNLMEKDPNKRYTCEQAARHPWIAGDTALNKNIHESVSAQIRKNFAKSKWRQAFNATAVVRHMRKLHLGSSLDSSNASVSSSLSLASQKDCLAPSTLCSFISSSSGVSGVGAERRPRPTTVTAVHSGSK
In the case of `COc1cccc(-n2ncc3c(N/N=C/c4ccc(C(=O)NCCN(C)C)cc4)ncnc32)c1`, the inhibition was determined as 0.97%.

Take `CS(=O)(=O)Nc1ccc(-c2cc(-c3ccccc3)cc(C(N)=O)c2N)cc1`: the inhibition was -0.99%.

In the case of `CCn1c(-c2nonc2N)nc2cncc(C(=O)NCCNC)c21`, the inhibition was -0.23%.

As to `NS(=O)(=O)c1ccc(N/N=C2\C(=O)Nc3cccc(CCc4ccncc4)c32)cc1`, the inhibition came to 0.4%.

For the molecule `CCOc1ccc2c(-c3ccnc(Nc4cc(OC)cc(C(F)(F)F)c4)n3)cnn2n1`, the inhibition was found to be 0.33%.

Turning to `Cc1ccc(-c2cc3c(NC(=O)C4CC4)ncnc3o2)cc1`, the inhibition came out at 0.92%.

Regarding `COc1cc2c(cc1Nc1nc(Nc3cccc(F)c3C(N)=O)c3cc[nH]c3n1)N(C(=O)CN1CCN(C(C)C)CC1)CC2`, the inhibition came to 1.29%.

Consider `Nc1ncnc2occ(-c3ccc(NC(=O)Nc4cc(C(F)(F)F)ccc4F)cc3)c12`, for which the inhibition was 1.85% and -1.45%.

For the molecule `CN1CCN(Cc2ccc(-c3cc4ncnc(Nc5ccc(OCc6cccc(F)c6)c(Cl)c5)c4s3)o2)CC1`, the inhibition is 0.32% and 0.88%.

For the molecule `NC(=O)c1ccc2c(-c3ccnc(NCCCO)n3)c(-c3ccc(F)cc3)nn2c1`, the inhibition was -0.23%.

Consider `CN1CCC(n2cnc(-c3ccc(F)cc3)c2-c2ccnc(NCCO)n2)CC1`, for which the inhibition is -1.1%.

With `O=C(O[C@H]1CN[C@H](C#Cc2cc3ncnc(Nc4ccc5c(cnn5Cc5ccccc5)c4)c3s2)C1)N1CCOCC1`, the inhibition is 0.26%.

On to `Cc1c2ccc(N(C)c3ccnc(Nc4cccc(S(N)(=O)=O)c4)n3)cc2nn1C`, for which the inhibition amounted to 0.58%.

`CNC(=O)c1cncc(/C=C/c2ccccc2C)c1`: the inhibition is -0.17%.

Regarding `COc1ccc(Nc2ncc(-c3ccccc3)o2)cc1OC`, the inhibition is 0.37%.

`CS(=O)(=O)CCNCc1ccc(-c2ccc3ncnc(Nc4ccc(OCc5ccccc5)cc4)c3c2)o1`: the inhibition worked out at 0.33%.

`CCCNc1cccc(-n2ncc3c(N/N=C/c4ccncc4)ncnc32)c1`: the inhibition stood at 0.76%.

Consider `COc1c(C(N)=O)cc(-c2ccc(Cl)cc2)cc1-c1ccc(S(N)(=O)=O)cc1`, for which the inhibition turned out to be 0.45%.

Consider `COc1cccc(Nc2nccc(-c3cnn4ncccc34)n2)c1`, for which the inhibition was -0.48%.

In the case of `CN(c1ccc(NC(=O)NCCN2CCOCC2)cc1)c1ccnc(Nc2ccc(CS(C)(=O)=O)cc2)n1`, the inhibition was -0.41%.

As to `COc1ccc(-c2nn3ncccc3c2-c2ccnc(Nc3ccc(F)c(F)c3)n2)cc1`, the inhibition was -0.12%.

Regarding `COc1cc(N2CCN(C(C)C)CC2)ccc1Nc1nc(Nc2cccc(F)c2C(=O)O)c2cc[nH]c2n1`, the inhibition is -0.23%.

Turning to `CC(C)c1ccc(-c2cc(-c3c[nH]nc3-c3ccccn3)ccn2)cc1`, the inhibition is -0.78%.

Regarding `CS(=O)(=O)Nc1ccc(-c2ccc3c(NC(=O)C4CC4)n[nH]c3c2)cc1`, the inhibition turned out to be 0.46%.

In the case of `Cn1c(-c2nonc2N)nc2cnccc21`, the inhibition is 0.12%.

`CS(=O)(=O)CCNCc1ccoc1-c1ccc2ncnc(Nc3ccc(OCc4ccccc4)cc3)c2c1`: the inhibition was -0.18%.

As to `O=C(O[C@H]1CN[C@H](C#Cc2cc3ncnc(Nc4ccc5c(ccn5Cc5cc(F)ccc5F)c4)c3s2)C1)N1CCOCC1`, the inhibition came out at 0.69%.

`Nc1nccc(-c2c(-c3ccc(F)cc3)ncn2C2CCNCC2)n1`: the inhibition was -0.73% and -0.33%.

For `COC(=O)Nc1nc2cc(Oc3ccc(NC(=O)Nc4ccccc4)cc3)ccc2[nH]1`, the inhibition came out at 0.99%.

Regarding `CNC(=O)c1ncccc1Nc1nc(Nc2cc3c(cc2OC)CCCN3C(=O)CN(C)C)nc2[nH]ccc12`, the inhibition turned out to be 1.94%.

Turning to `O=C(Nc1n[nH]c2nnc(-c3cccnc3)cc12)C1CC1`, the inhibition was determined as 0.85%.
